Here are results for 158 variants from a collection of fitness landscapes (doi:10.1126/science.1257360).

B1: PhoQ; a variant is named by its letters at X, in order, P23837 (parent)
chain: MKKLLRLFFPLSLRVRFLLATAAVVLVLSLAYGMVALIGYSVSFDKTTFRLLRGESNLFYTLAKWENNKLHVELPENIDKQSPTMTLIYDENGQLLWAQRDVPWLMKMIQPDWLKSNGFHEIEADVNDTSLLLSGDHSIQQQLQEVREDDDDAEMTHSVAVNVYPATSRMPKLTIVVVDTIPVELKSSYMVWSWFIYVLSANLLLVIPLLWVAAWWSLRPIEALAKEVRELEEHNRELLNPATTRELTSLVRNLNRLLKSERERYDKYRTTLTDLTHSLKTPLXXLQXXLRSLRSEKMSVSDAEPVMLEQISRISQQIGYYLHRASMRGGTLLSRELHPVAPLLDNLTSALNKVYQRKGVNISLDISPEISFVGEQNDFVEVMGNVLDNACKYCLEFVEISARQTDEHLYIVVEDDGPGIPLSKREVIFDRGQRVDTLRPGQGVGLAVAREITEQYEGKIVAGESMLGGARMEVIFGRQHSAPKDE

The full ranking holds about 140,000 sequences; the median of “enrichment ratio after two sorts for PhoP signalling” is about 0, and the highest 2% start at about 11. Many of the other results were omitted from the sample, so the highest values are more common in it than they were.

The variants in this test derive from B1. Kind of test: enrichment ratio after two sorts for PhoP signalling (ratio (wild type AVST 3.29)); higher = more functional. To be noted: with PhoP (E. coli).
MTRL: the enrichment ratio is at most 0.25.
Take WLCL: the enrichment ratio was at most 0.25.
The same measure for MTCI: at most 0.25; for GTAR: at most 0.25.
As to FHNH, the enrichment ratio is at most 0.25.
In the case of YRKS, the enrichment ratio is at most 0.25.
The same measure for GQTP: at most 0.25.
With THVR the figure was at most 0.25.
With MGQG the figure was at most 0.25.
Regarding EIWF, the enrichment ratio is at most 0.25.
With RYFG the figure was at most 0.25; with GLNL, at most 0.25.
Regarding GLCL, the enrichment ratio was found to be 13.5.
Consider GLEL, for which the enrichment ratio was at most 0.25.
With MTME the figure was at most 0.25; with IMWI, at most 0.25; with AHST, at most 0.25.
On to SMST, for which the enrichment ratio stood at 13.1.
Turning to TGST, the enrichment ratio is 15.2.
The same measure for AIST: 6.85; for AGST: 14.8.
With SMNT the figure was at most 0.25; with TIST, 12.7; with KMST, at most 0.25.
With NIST the figure was at most 0.25; with NGST, at most 0.25; with ADST, at most 0.25.
Consider RGST, for which the enrichment ratio is at most 0.25.
As for RSCK, the enrichment ratio is at most 0.25.
The same measure for DWGV: at most 0.25.
With FMYR the figure was at most 0.25; with FQIQ, at most 0.25; with MCFN, 4.25.
With AMST the figure was 12.2; with HKST, at most 0.25; with NMST, at most 0.25.
Consider DMST, for which the enrichment ratio was at most 0.25.
As for AKST, the enrichment ratio was 6.32.
As to TKST, the enrichment ratio came to 15.4.
With YFCR the figure was 0.754; with YQIY, at most 0.25; with WDCT, at most 0.25.
The same measure for TGCY: 8.48; for RGCY: at most 0.25; for GGCY: 16.1.
The same measure for QRCY: at most 0.25.
MGWY: the enrichment ratio amounted to 4.8.
The same measure for MGCY: 29.2.
The same measure for QHTT: at most 0.25; for KNTT: at most 0.25; for ERTE: at most 0.25.
With QKMV the figure was at most 0.25.
Regarding TYTC, the enrichment ratio is at most 0.25.
With DMSG the figure was at most 0.25.
The same measure for TMSG: 24.1; for MMSN: at most 0.25; for TMSN: 12.5.
With NMSN the figure was at most 0.25; with KMSG, at most 0.25.
As to PCVI, the enrichment ratio is at most 0.25.
With GRTV the figure was at most 0.25; with QDSS, at most 0.25; with FFSS, at most 0.25.
The same measure for QESS: 19.7; for QRSS: at most 0.25; for TESS: 15.
MESS: the enrichment ratio worked out at 5.15.
For FVSS, the enrichment ratio is at most 0.25.
With QGSS the figure was 14.4; with NESS, at most 0.25; with IMKM, at most 0.25.
The same measure for LFRM: at most 0.25; for TWVL: at most 0.25; for WRGV: at most 0.25.
As to KLPK, the enrichment ratio is at most 0.25.
Turning to EIYQ, the enrichment ratio is at most 0.25.
With SCCF the figure was 13.7.
Take MECF: the enrichment ratio was at most 0.25.
As for SQCF, the enrichment ratio is 11.4.
With CTCF the figure was at most 0.25; with NECF, at most 0.25; with SRCF, at most 0.25.
For the variant STCF, the enrichment ratio was determined as 15.9.
In the case of YTCF, the enrichment ratio is 2.21.
For the variant MCCF, the enrichment ratio stood at 4.87.
The same measure for SNCF: 4.82.
Turning to SECF, the enrichment ratio was found to be 13.9.
The same measure for KCCF: at most 0.25; for PQGD: at most 0.25; for YMHS: at most 0.25.
The same measure for GKRI: at most 0.25.
The same measure for SAIV: 3.88.
For ERRA, the enrichment ratio was at most 0.25.
With LTCF the figure was at most 0.25; with MTCF, 1.4.
The same measure for TTCF: 17.7.
In the case of IHTH, the enrichment ratio was at most 0.25.
With LQWA, the enrichment ratio is at most 0.25.
On to NAMY, for which the enrichment ratio was at most 0.25.
With KAME the figure was at most 0.25; with TAIE, at most 0.25.
As to TAME, the enrichment ratio came out at 15.7.
Take TAMY: the enrichment ratio stood at 17.4.
Take KAMY: the enrichment ratio was at most 0.25.
With RLHS, the enrichment ratio is at most 0.25.
The same measure for THTF: 0.991; for SFPM: at most 0.25.
The same measure for RSPG: at most 0.25; for QSHL: 13.5.
For the variant QTHL, the enrichment ratio was found to be 4.03.
As to YAHL, the enrichment ratio is at most 0.25.
For the variant QAHL, the enrichment ratio was 16.7.
Turning to QGHL, the enrichment ratio is 18.3.
In the case of TAHL, the enrichment ratio came to 17.4.
For FFHL, the enrichment ratio is at most 0.25.
For THHL, the enrichment ratio was 2.02.
In the case of KAHL, the enrichment ratio is at most 0.25.
The same measure for KSHL: at most 0.25; for IAHL: at most 0.25; for NAHL: at most 0.25.
With KINI the figure was at most 0.25.
SEPT: the enrichment ratio is at most 0.25.
For NNGF, the enrichment ratio is at most 0.25.
With LQLD the figure was at most 0.25; with NKMF, at most 0.25; with QAHF, 15.5.
With QANF the figure was 21; with YAHM, at most 0.25; with KANF, at most 0.25.
Consider QAHK, for which the enrichment ratio is at most 0.25.
Turning to QDHM, the enrichment ratio was at most 0.25.
On to QAHM, for which the enrichment ratio was determined as 22.3.
Turning to NANF, the enrichment ratio is at most 0.25.
With NQNF the figure was at most 0.25; with QQNF, 16.3.
With QLNF the figure was at most 0.25; with QAQF, at most 0.25.
The same measure for HNRG: at most 0.25; for WPAL: at most 0.25; for GSVC: at most 0.25.
For the variant LGSN, the enrichment ratio was at most 0.25.
The same measure for MHVR: at most 0.25; for WLSV: at most 0.25; for WRAR: at most 0.25.
As to KRNR, the enrichment ratio is at most 0.25.
As for ECFS, the enrichment ratio is at most 0.25.
Turning to ANNF, the enrichment ratio is 12.9.
For the variant SLNF, the enrichment ratio came to 1.82.
With STNF the figure was 12.6; with CTNF, at most 0.25; with AINF, 1.66.
With YTNF the figure was at most 0.25; with KYNF, at most 0.25; with AHNF, 9.49.
The same measure for TTNF: 6.07; for ATNF: 20.9.
Take GTNF: the enrichment ratio is at most 0.25.
On to SCNF, for which the enrichment ratio was found to be 14.3.
